An excerpt weighted towards active compounds, which were near 2.8% of everything screened.
MsrA inh: bovine MsrA inhibition; purified bovine MsrA, absorbance read-out; inhibition, % at 15.5 µM; 0.75% of 360,000 active; AID 651718; in the data active means inhibition above about 4.5%;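 further: 0% = vehicle wells with enzyme and 100% = reference inhibitor wells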
MsrA act: activates bovine MsrA enzyme. purified bovine MsrA, absorbance read-out. activation, % at 10.6 µM. 0.3% of 360,000 active. AID 602163; in the data active means activation above about 7.5%;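 further: 0% = vehicle and 100% = reference activator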
rCAG RNA binder: binds r(CAG) RNA repeats; r(CAG) RNA repeat, TO-PRO-1 dye displacement fluorescence; AID 651821; inhibition, % at 3 µM; 1.3% of 370,000 active;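 active means inhibition above the plate cutoff, the mean of all test compounds on that plate plus 3 SD, cut at about 35% in these data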;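 further: 0% = DMSO alone and 100% = 100 µM mitoxantrone as full dye displacement; higher means more dye released from RNA so lower well fluorescence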
HGIII-sPLA2 inh: Inhibits HGIII-sPLA2 liposome hydrolysis, primary screen. Q9NZ20. QFRET BODIPY PC-A2 liposome hydrolysis, fluorescence. inhibition, % at 12.2 µM. 0.56% of 370,000 active. AID 743126;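 active means inhibition above mean plus 3 SD of compounds lying within the high and low control bounds, cut at about 19% in these data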;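 further: 0% = median of test compound wells and 100% = no enzyme DMSO wells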
Target sequence (Q9NZ20 whole entry, looked up): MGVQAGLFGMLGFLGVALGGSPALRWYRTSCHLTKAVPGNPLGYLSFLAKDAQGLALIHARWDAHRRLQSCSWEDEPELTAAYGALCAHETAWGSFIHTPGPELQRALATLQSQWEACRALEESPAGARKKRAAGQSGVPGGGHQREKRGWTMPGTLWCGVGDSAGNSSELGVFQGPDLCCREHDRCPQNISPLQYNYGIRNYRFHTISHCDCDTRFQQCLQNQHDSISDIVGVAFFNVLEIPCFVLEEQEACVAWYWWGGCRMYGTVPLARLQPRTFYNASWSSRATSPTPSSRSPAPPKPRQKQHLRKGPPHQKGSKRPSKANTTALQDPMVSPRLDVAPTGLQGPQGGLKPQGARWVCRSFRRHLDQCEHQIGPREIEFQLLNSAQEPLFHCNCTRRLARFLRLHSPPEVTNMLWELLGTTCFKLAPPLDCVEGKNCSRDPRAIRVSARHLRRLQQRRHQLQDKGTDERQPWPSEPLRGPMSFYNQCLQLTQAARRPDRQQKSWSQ
rCAG binder conf: r(CAG) RNA repeat binding, confirmation; shares compounds with rCAG RNA binder; TO-PRO-1 dye displacement fluorescence; inhibition, % at 3 µM; 70% of 4,300 active; AID 652065;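 active means inhibition above a per-plate cutoff, the mean inhibition of sample wells plus 3 SD, cut at about 35% in these data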;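 further: loss of TO-PRO-1 fluorescence as compound displaces dye from 1x1 AA loop RNA; 0% = DMSO only wells and 100% = 100 µM mitoxantrone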
DNA CAG counter: DNA CAG dye complex inhibition counter-screen. inhibition, % at 3 µM. 94% of 4,300 active. shares compounds with rCAG RNA binder. d(CAG) DNA oligo TO-PRO-1 dye displacement, fluorescence;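 active means inhibition above its plate's cutoff, the mean test-well inhibition plus 3 SD, cut at about 4.8% in these data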;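 further: 0% = DNA dye mix with DMSO and 100% = 100 µM mitoxantrone; hits displace the dye from DNA and so lower well fluorescence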
DNA CAG DR: DNA CAG dye complex inhibition, dose response counter-screen; shares compounds with rCAG RNA binder; DNA CAG/GTC duplex TO-PRO-1 dye displacement fluorescence; IC50, µM; 20% of 250 active; AID 686960; in the data active means IC50 below about 10 µM
The depositor's hits bear a star; i = inactive; nt = no result shown.

SMILES	MsrA inh	MsrA act	rCAG RNA binder	HGIII-sPLA2 inh	rCAG binder conf	DNA CAG counter	others
Cc1cccc(/C=C/C(=O)c2cc(Br)ccc(=O)c2O)c1	2	-2	45*	6	56*	24*
COc1cc(/C=C2/C(=O)NN(c3ccc(C)c(Cl)c3)C2=O)cc([N+](=O)[O-])c1O	2	-3	98*	-5	52*	16*
COc1ccccc1NC(=O)COC(=O)c1cc2ccccc2cc1O	-1	-3	6	3	nt	nt
O=C(/C=C/c1cccs1)Nc1sc2c(c1C(=O)O)CCCC2	2	-4	53*	-10	28	6.7*
Cc1ccc(S(=O)(=O)Nc2cccc(S(=O)(=O)Nc3ccccc3C(=O)O)c2)c(C)c1	2	0	67*	-51	65*	26*
Cc1nn(-c2ccccc2)c(Cl)c1/C=C1\SC(=S)N(CCCCCC(=O)O)C1=O	1	-4	33	-29	nt	nt
O=C(O)Cn1cc(/C=N/NC(=O)c2cc3cc(Br)ccc3o2)c2ccccc21	5	-7	50*	-12	56*	17*
CCCC(=O)Nc1sc(-c2ccccc2)c(-c2ccccc2)c1C(=O)O	1	-7	41*	5	26	4
Cc1ccc(N(CC(=O)NCc2ccc(F)cc2)C(=O)CCC(=O)Nc2ccccn2)cc1C	-1	-2	-2	2	nt	nt
COc1ccc(-c2cc(C(F)(F)F)nc(SCC(=O)NCc3ccco3)n2)cc1OC	2	-5	6	-1	nt	nt
CCOc1ccc(-n2c(SCC(=O)Nc3ccc(S(=O)(=O)Nc4nccs4)cc3)nnc2-c2ccco2)cc1	nt	nt	68*	-38	69*	28*
CCc1c(O)nc(SCC(=O)Nc2ccccc2OC)n(-c2ccccc2C)c1=O	2	0	14	5	nt	nt
Cc1ccc(NC(=S)NNC(=O)CSc2nc3sc4c(c3c(=O)n2-c2ccccc2)CCCC4)cc1	nt	nt	52*	-1	59*	22*
COc1ccccc1/C=C/C=c1\sc2nc(=O)c(Cc3ccccc3)nn2c1=O	-1	-3	40*	-13	50*	22*
COC(=O)c1cc(NS(=O)(=O)c2ccc(Cl)c(N3C(=O)c4ccc(C(=O)O)cc4C3=O)c2)cc(C(=O)OC)c1	2	-14	52*	-16	45*	13*
CCc1nnc(NS(=O)(=O)c2ccc(NCc3ccccc3O)cc2)s1	1	-2	15	-49	nt	nt
CC(=O)NS(=O)(=O)c1ccc(NC(=O)c2cc(-c3ccc(C)c(C)c3)nc3ccccc23)cc1	1	-1	77*	-33	71*	37*
O=C(Nc1ccc(-c2csc(Nc3ccccc3)n2)cc1)c1cccc(C(F)(F)F)c1	0	-4	24	14	nt	nt
COc1cc(C2NCCC(=O)C2(C)C)cc(OC)c1OC (configuration not stated)	0	0	4	-3	nt	nt
Cc1ccc(NS(=O)(=O)c2ccc(Cl)c(NC(=S)NC(=O)C3CCCCC3)c2)cc1Cl	4	-6	45*	-68	41*	17*
O=C(NC1CCCC1)[C@@H]1CSC2c3ccccc3C(=O)N21 (some centres not stated)	-1	0	3	-2	nt	nt
CC(=O)N(Cc1ccccc1)c1nccs1	0	nt	2	-6	nt	nt
Cc1ccc(C)n1NC(=O)c1ccccc1[N+](=O)[O-]	0	-4	16	-15	nt	nt
COc1cc(/C=C2/C(=O)NN(c3cccc(C)c3)C2=O)ccc1OC(=O)c1ccco1	-1	-2	45*	-14	70*	30*	DNA CAG DR=i
CNc1nc(-c2ccccc2)nc(-c2ccc(OC)cc2)c1C#N	-1	-2	0	0	nt	nt
SMILES	MsrA inh	MsrA act	rCAG RNA binder	HGIII-sPLA2 inh	rCAG binder conf	DNA CAG counter	others
O=C(CCN1C(=O)/C(=C/c2cccs2)SC1=S)Nc1cccc(C(=O)O)c1	2	0	60*	-1	52*	18*
COc1ccc(Br)c(-c2nc(CS(=O)(=O)c3ccc(F)cc3)no2)c1	1	-1	-5	-17	nt	nt
Cc1cc(-c2nc3cccnc3s2)ccc1NS(=O)(=O)c1cccs1	4	-6	50*	-29	37*	11*
O=C(/C(=N\Nc1ccc(Br)cc1)Sc1nnnn1-c1ccccc1)c1ccccc1	0	-2	30	5	nt	nt
COc1ccc(C)cc1S(=O)(=O)Nc1cccc(C)c1	0	0	-2	2	nt	nt
Cc1sc(-n2c(C)cc(/C=C3\SC(=S)NC3=O)c2C)c(C#N)c1C	0	-14	69*	1	76*	35*
O=C(O)c1cc(-c2ccc3ccccc3c2)nc2ccc(F)cc12	2	0	37*	-12	19	4
COc1ccccc1NC(=O)c1cc2ccc(O)cc2o/c1=N\O	2	0	46*	-29	27	7.5*
CCOc1cc(/C=C2\C(=O)N(c3ccc(C(N)=O)cc3)N=C2C)ccc1OC(=O)c1cccs1	nt	2	nt	nt	nt	nt
O=C1/C(=C\c2ccccn2)SC(=S)N1c1ccc(S(=O)(=O)Nc2nccs2)cc1	-1	0	65*	-39	83*	52*
O=C(Nc1sc2c(c1C(=O)O)CCCCC2)c1ccccc1F	3	-4	36*	-2	20	4
COCCNC(=O)c1ccc2c(c1)C(=O)c1ccccc1-2	1	-2	-1	4	nt	nt
O=c1ccc(-c2ccc([N+](=O)[O-])cc2)nn1-c1ccccc1	0	-3	0	-5	nt	nt
O=C(O)c1cc([N+](=O)[O-])ccc1NCCCc1ccccc1	1	-3	37*	-37	31	6.5*
NC(=O)C1CCN(C(=O)CC(c2ccccc2)c2ccccc2)CC1	-1	-1	-2	5	nt	nt
COc1cccc(N=Nc2c(=O)[nH]n3c(=O)c4c([nH]c23)CCC4)c1	0	-3	39*	-5	34	7.6*
O=[N+]([O-])c1cccc(N/N=C/c2cc([N+](=O)[O-])ccc2O)c1	2	-15	36*	-1	27	10*
COc1cc(C2CC(=O)N3CN(Cc4ccco4)CSC3=C2C#N)ccc1OCc1ccccc1 (configuration not stated)	0	-1	42*	-14	21	9.8*

Source: PubChem (The Scripps Research Institute Molecular Screening Center)
